Hits are enriched below; roughly 2.2% of the tested compounds scored in any of these assays.
PTPN22 inh 2 = blocks human PTPN22 phosphatase activity. AID 640. recombinant LYP catalytic domain, DiFMUP fluorescence. inhibition, % at 2 µM. 0.21% of 96,000 active;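 active means inhibition at 2 µM at or above a set limit, the screen mean plus 3 SD, cut at about 24% in these data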
PLAP act = activators of human placental alkaline phosphatase; activation fold at 20 µM; purified PLAP enzyme, luminescent substrate read-out; hits give high values; 1.2% of 96,000 active; AID 696; in the data active means activation fold above about 2
PTPN22 act = increases human PTPN22 phosphatase activity; recombinant LYP, DiFMUP fluorescence; 0 = plate median, 100 = signal doubled; 0.11% of 96,000 active; activation, % at 2 µM; Q9Y2R2; AID 697;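 active means activation at 2 µM above a set limit, the mean plus 5 SD, cut at about 37% in these data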
MRP-1 activ = activates MRP-1 | H69AR cells + doxorubicin, viability rescue, CellTiter-Glo | 0.61% of 140,000 active | viability increase, % at 10 µM | AID 799;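 active means viability gain under doxorubicin at or above a set limit, the compound median plus 3 SD, cut at about 4.7% in these data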;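 further: MRP-1 overexpressing cells given doxorubicin 25 µM after compound pretreatment; 18-22 h compound pretreatment then 72 h with doxorubicin before readout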
MRP resist rev = MRP-mediated drug resistance reversal; H69AR cells + 2 uM doxorubicin, CellTiter-Glo, 72 h; differential viability (reversal), % at 10 µM; 0.04% of 85,000 active; AID 602;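 active means viability drop by adding the cancer drug above about 55%, with treated viability meeting a 40% cutoff, limit read from the data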;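 further: larger differential means the compound sensitizes cells more to doxorubicin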
FAK blocker = FAK (human) kinase inhibition; inhibition, %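 (tested at 7 µM)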; biochemical FAK kinase activity assay; Q05397; 0.84% of 97,000 active; in the data active means inhibition above about 19%
Hits are given with their value; n = inactive; x = not tested or not shown.

SMILES | PTPN22 inh 2 | PLAP act | PTPN22 act | MRP-1 activ | MRP resist rev | FAK blocker
Cc1nnc(SCC(N)=O)n1CCc1ccccc1 | n | x | n | n | n | n
Cc1cccc(NC(=O)CSc2nnc(-c3ccc(S(=O)(=O)N4CCCC4)cc3)o2)c1 | n | 2.1 | n | n | n | n
Cc1ccc(-c2nnn(C(C)C(=O)N3c4ccccc4CCc4ccccc43)n2)cc1 (stereo not given) | n | x | n | n | n | n
COc1ccc(C(=O)c2cn[nH]c2-c2cc(Cl)ccc2O)cc1 | n | 2.2 | n | n | n | n
CC(C)C(=O)NNc1nc2ccccc2s1 | n | n | n | n | x | n
NS(=O)(=O)c1ccc(CCNC(=O)c2ccc(S(=O)(=O)N3CCCCC3)cc2)cc1 | n | 2 | n | n | x | n
CC(CNC(=O)CC(C)(C)C)NC(=O)CC(C)(C)C (stereo not given) | n | x | n | n | n | n
CCOC(=O)C1C(=O)C=C(Nc2ccccc2F)CC1c1ccccc1 (stereo not given) | x | x | x | n | x | x
Fc1cccc2sc(Nc3nc4ccccc4s3)nc12 | x | x | x | n | x | x
CCOC(=O)c1sc(-c2ccc(OC)cc2)cc1NC(C)=O | x | x | x | n | x | x
C1CCC(c2nn3c(-c4n[nH]c5c4CCC5)nnc3s2)CC1 | n | 2.3 | n | n | n | n
O=C(CNC(=S)N(Cc1ccccc1)Cc1cccnc1)NC1CCCC1 | x | x | x | n | x | x
C=CCNC(=S)NNC(=O)c1ccc2c(c1)OCO2 | n | 2.2 | n | n | x | n
Cc1cc(C)nc(NC2=NCC(=O)N2c2ccccc2)n1 | n | 2.4 | n | n | n | n
Cc1nc(OCc2ccccc2)c2sc3nc4c(cc3c2n1)COC(C)(C)C4 | n | n | n | 6.1 | n | n
C/C(=N\NC(=O)c1ccoc1C)c1cccnc1 | x | x | x | n | x | x
CCNC(=S)Nc1ccc(Cl)c(C(F)(F)F)c1 | x | x | x | n | x | x
CSCCC(NC(=O)c1ccccc1Br)C(=O)Nc1ccc(C)cc1 (stereo not given) | x | x | x | n | x | x
O=C1NC(=O)C2(COC(c3ccccc3Cl)OC2)S1 (stereo not given) | x | x | x | 7.2 | x | x
COc1ccc(OC)c(S(=O)(=O)NCc2ccccc2)c1 | n | n | n | n | n | n
C=C(C(=O)c1ccccc1)C(CC(=O)c1ccccc1)c1ccccc1 (stereo not given) | x | x | x | n | x | x
CCOC(=O)c1sc(Nc2nc3c(OC)cccc3s2)cc1C | x | x | x | n | x | x
C=CCNC(=S)NNC(=O)COc1ccc(Br)cc1 | x | x | x | 6.4 | x | x
COc1ccc(/C=N/Nc2cc(OC)ncn2)cc1 | x | x | x | 5.4 | x | x
C=C(C)CNC(=S)NNC(=O)c1cc(C)oc1C | x | x | x | n | x | x
SMILES | PTPN22 inh 2 | PLAP act | PTPN22 act | MRP-1 activ | MRP resist rev | FAK blocker
CC12CCCCC1N(O)C(=O)C(=O)N2O (stereo not given) | x | x | x | n | x | x
NNC(=O)[C@@H]1C[C@@H]1c1ccccc1 | x | x | x | n | x | x
Cc1ccc(NC(=O)CN2C(=O)S/C(=C\c3ccc(-c4cccc(C(=O)O)c4C)o3)C2=O)cc1 | 56 | n | n | n | n | n
CCOC(=O)CNC(=O)CSc1nc2nc(C)c(Br)cc2[nH]1 | n | 2.3 | n | n | x | n
COc1ccc(S(=O)(=O)NCc2ccccn2)cc1 | n | n | n | n | n | n
CC1=NN(C(=O)Cc2ccc([N+](=O)[O-])cc2)C(O)(c2ccccc2)C1 (stereo not given) | n | n | n | n | n | n
O=C(NCc1ccc(F)cc1)C(=O)NCC1OCCN1C(=O)c1cccs1 (stereo not given) | x | x | x | 5.3 | x | x
C=C(C)CNC(=S)NNC(=O)c1ccco1 | n | 2 | n | n | n | n
CCNC(=S)NNC(=O)c1ccc(OC(F)F)cc1 | n | 2.3 | n | n | x | n
Cc1ccc2c(n1)CC(C)(C)C/C2=N\O | n | x | n | n | n | n
CCCOc1ccc(C(=O)Nc2ccc(N3CCN(C(C)=O)CC3)cc2)cc1 | n | x | n | 6.0 | x | n
Cc1cccc(CSc2ncnc3nc[nH]c23)c1 | x | 2.2 | x | n | n | x
COc1ccc(NS(=O)(=O)c2ccc3c(c2)n(C)c(=O)n3C)cc1 | n | n | n | n | x | n
O=[N+]([O-])c1ncn(Cc2c(Cl)cccc2Cl)n1 | x | x | x | n | x | x
C=CCn1c(SCC(=O)NC2CCS(=O)(=O)C2)nc2scc(C3CC3)c2c1=O (stereo not given) | n | n | n | n | n | n
C(=C\CSc1ncn[nH]1)/CSc1ncn[nH]1 | n | 2.7 | n | n | n | n
